# Only some compounds are listed: those with a hit (about 1.9% of all), similar ones and a draw of the others.
# TDP-43 yeast inh: rescues yeast growth from TDP-43 toxicity | actives 1.8% (n = 410,000) | AID 652104 | TDP-43 expressing yeast growth rescue, BacTiter-Glo, 24 h | Potency, µM (doses to about 46.1 µM), most hits filed as activators; note: nearly all actives have a fitted effect of over 50% in size
#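 Luminescence from BacTiter-Glo reports growth of TDP-43-expressing yeast after 24 hr at 30 deg C with compound. Cells were raffinose-pregrown to mid-log, then seeded in galactose medium at OD600=0.02.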
# PTHR1 ag: agonists of human PTHR1 parathyroid hormone receptor; Q03431; HEK293 GP2 PTHR1 cells, GloSensor cAMP luminescence, 1 h; Potency, µM (highest dose often 115 µM), usual class: activators; actives 0.075% (n = 410,000); AID 743266; note: nearly all actives have a fitted effect of over 55% in size
# Target sequence (Q03431 whole entry, looked up): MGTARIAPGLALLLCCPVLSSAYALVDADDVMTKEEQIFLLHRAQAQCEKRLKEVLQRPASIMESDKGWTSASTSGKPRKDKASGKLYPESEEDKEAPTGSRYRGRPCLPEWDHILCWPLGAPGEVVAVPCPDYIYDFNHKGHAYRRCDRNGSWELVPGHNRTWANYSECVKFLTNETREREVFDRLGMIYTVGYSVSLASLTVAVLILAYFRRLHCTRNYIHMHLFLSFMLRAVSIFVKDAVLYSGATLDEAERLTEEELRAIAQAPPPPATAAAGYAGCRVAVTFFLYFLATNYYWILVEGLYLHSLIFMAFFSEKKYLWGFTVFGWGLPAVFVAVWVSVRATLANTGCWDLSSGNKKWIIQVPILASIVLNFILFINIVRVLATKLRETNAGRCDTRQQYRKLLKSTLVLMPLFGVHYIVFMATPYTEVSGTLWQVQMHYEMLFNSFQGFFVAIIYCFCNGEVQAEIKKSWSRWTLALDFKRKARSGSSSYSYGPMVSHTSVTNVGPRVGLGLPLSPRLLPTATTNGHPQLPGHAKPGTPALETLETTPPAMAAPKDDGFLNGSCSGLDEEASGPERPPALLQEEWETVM
#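 HEK-293-derived GP2 cells expressing PTHR1 and a GloSensor cAMP reporter, 3,000/well, plated overnight, given luciferin plus IBMX (each 0.5 mM as added) for 1 h at 37 °C, then compound for 1 h at 37 °C. Luminescence was read after 15 min at room temperature.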
# aSyn yeast inh: alpha-synuclein toxicity inhibition in yeast | Yeast expressing alpha-synuclein, growth rescue, BacTiter-Glo, 24 h | Potency, µM (doses to about 46.1 µM), usual class: activators | actives 0.14% (n = 370,000) | AID 652106; note: nearly all actives have a fitted effect of over 65% in size
#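 Readout is rescue of growth in alpha-synuclein-expressing yeast, so inhibitors of toxicity appear as activators. Growth after 24 hr at 30 deg C in galactose medium is quantified by luminescence.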
# LDHA block: inhibitors of human lactate dehydrogenase A | P00338 | purified LDHA, NADH/diaphorase-resazurin fluorescence; hits give low values | activity change, % (values are at about 110 or 230 µM) | actives 0.15% (n = 480,000); in the data active = activity change below about -30%; inconclusive = mostly about -25% to -30%
#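 Enzyme activity of human lactate dehydrogenase 5 (2 nM; 0.06 mM NADH, 0.2 mM pyruvate, 5 min, RT) is measured via a resazurin/diaphorase fluorescence readout of residual NADH.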
# Abeta yeast res: compounds reversing amyloid beta toxicity in yeast; yeast expressing A-beta42, growth rescue, OD600, 48 h; response scale: 0% DMSO, 100% iron-clioquinol control; Potency, µM (series often up to 46.1 µM), hits mostly activators; actives 0.063% (n = 410,000); note: nearly all actives have a fitted effect of over 55% in size
#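 Yeast A-beta toxicity model in growth medium with pinned compounds, 48 h at 30 C; growth read as absorbance at 600 nm. Normalized to FeCl3/clioquinol equimolar mix (positive) and DMSO (negative).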
# FUS yeast rescue: FUS proteinopathy suppression in yeast | S. cerevisiae FUS-expressing, growth rescue, OD600, 24 h | Potency, µM (highest dose often 76.6 µM), hits mostly activators | actives 0.24% (n = 390,000); note: nearly all actives have a fitted effect of over 55% in size
#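 S. cerevisiae expressing FUS from galactose induction served as the toxicity model. Growth after 24hr at 30C, read as absorbance at 600 nm, indicates suppression of toxicity; compounds dosed at several concentrations.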
# Numbers stand for hits; 0 = inactive; ? = inconclusive; - = no result shown; ! = repeats disagree; [ ] = another dose, or the depositor's remark. Unless noted, calls come from the whole dose curve; as a rule, active = well fitted curve in the direction sought with a large enough effect; inconclusive = small, poorly fitted or top-dose-only effect, or another doubt; inactive = no such curve, though single readings can be large; an effect the other way counts as inactive or inconclusive.
SMILES,TDP-43 yeast inh,PTHR1 ag,aSyn yeast inh,LDHA block,Abeta yeast res,FUS yeast rescue
COc1cc(Nc2nc(SCc3ccccc3F)nc3ccccc23)cc(OC)c1,?,0,-,0,0,0
COc1ccc(C(C#N)c2ccc(Cl)nn2)cc1 (stereo not given),0,0,0,0,0,0
CN(C)CCNC(C(=O)Nc1cccc(C(F)(F)F)c1)c1ccccc1 (stereo not given),0,0,0,-37,0,0
S=C1NC2(CCCCCC2)N=C1c1ccccc1,?,0,0,0,5µM,0
CCOc1ccc(OC(=O)c2cccnc2)cc1,16µM,0,0,0,0,0
Cc1ccc(C(=O)Nc2c(N3CCCC3)c3ccccc3oc2=O)cc1,-,-,-,0,-,-
CCOc1ccc(-c2[nH]ncc2Oc2ccccc2OCC)c(O)c1,18µM,0,?,0,0,0
CC(=O)Nc1ccc2nc(SCc3ccccc3)sc2c1,18µM,0,-,0,0,0
Cc1cc(Nc2ccccc2)n(-c2cccc(Cl)c2)n1,14.1µM,0,0,0,0,0
CCOc1ccc(NC(=O)Cc2coc3cc(C)c(C(C)C)cc23)cc1S(=O)(=O)N1CCCC1,-,-,-,0,-,-
Cc1ccc2c(c1)CCCN2C(=O)c1ccc(Br)o1,-,-,-,0,-,-
O=C(CCc1ncc(-c2ccccc2)o1)NCC(c1ccccc1)N1CCCC1 (stereo not given),-,-,-,0,-,-
Cc1cccc(C(=O)O/N=C(\N)c2ccc(Cl)cc2)c1,10µM,0,0,0,0,0
CC(=O)Nc1ccccc1,0,0,0,0,0,0
CC(C)(C)C(=O)Nc1ccc(-c2csc(NCc3ccco3)n2)cc1,-,-,-,0,-,-
CCc1cc2c(N3CCN(c4ccccc4)CC3)ncnc2s1,12.6µM,0,0,0,0,0
Cc1cc(C)cc(NC(=S)NNC(=O)c2csc(C)c2)c1,-,-,-,0,-,-
CCC(=O)Nc1cccc(-c2nc3ncccc3o2)c1C,0,0,0,0,0,0
COc1cccc2cc(-c3nc4ccccc4o3)c(=O)oc12,3.16µM,0,3.16µM,0,0,0
COc1ccccc1C(=O)O/N=C(\N)c1ccc(Cl)cc1,14µM,0,0,0,0,0
COc1ccc(-c2cc(-c3ccc(OC)c(OC)c3)n[nH]2)c(O)c1,?,0,0,0,0,-
CCCCCCCCN1C(=O)[C@H](CC(=O)N2CCN(C(=O)OCC)CC2)C[C@@]2(C(=O)OCC)CCCC=C12,25µM,0,0,0,0,?
Fc1ccc(-c2nc3ccc(Cl)cn3c2Cc2ccsc2)cc1,0,0,0,0,0,0
CC(C)(C)C(=O)Nc1ccc(C(=O)N/N=C/c2ccccc2OC(=O)c2ccc(Cl)cc2)cc1,0,0,0,0,0,22µM
CCOC(=O)Cn1nc(-c2ccc(Cl)cc2)ccc1=O,0,0,0,0,0,0
SMILES,TDP-43 yeast inh,PTHR1 ag,aSyn yeast inh,LDHA block,Abeta yeast res,FUS yeast rescue
COc1ccc(Nc2nc(N)nc(CSC(=S)N3CCN(c4ccccc4)CC3)n2)cc1,17.8µM,0,0,0,0,?
CCOc1ccccc1NC(=O)C1CC(=O)Nc2nc3ccccc3n21 (stereo not given),-,-,-,0,-,-
O=C(OCn1ncc(Cl)c(Cl)c1=O)c1ccccc1Cl,5.6µM,0,0,0,0,0
Cc1ccsc1/C=N/NC(=O)Cc1ccc(Cl)cc1,0,0,0,0,0,0
Cc1cccc(C)c1NC(=S)NCCSc1ccc(Cl)cc1,22µM,0,0,0,0,0
COC(=O)c1ccc(OCc2ccc(C(=O)O)o2)cc1,-,-,-,0,-,-
CN(C)CCCNCC(=O)Nc1ccccc1N1CCOCC1,0,0,0,-32.4,0,0
Cc1ccc(CNCc2ccc(-c3ccc(F)c(Cl)c3)o2)cc1,-,-,-,0,-,-
O[C@@H]1CN(Cc2cccs2)[C@@H](c2ccc(Cl)cc2)C[C@H]1n1cc(-c2ccc(F)cc2)nn1,0,0,0,-30,0,0
C=CCn1c(C2CC2)n[nH]c1=S,0,0,0,0,0,0
Cc1ccc(S(=O)(=O)N(CC(O)Cn2c3ccccc3c3ccccc32)c2cccc(C(=O)NCCO)c2)cc1 (stereo not given),0,0,0,0,0,20µM
Cc1ccc(-c2cc3nc(-c4ccccc4)cc(N4CCC5(CC4)OCCO5)n3n2)cc1,?,0,0,0,0,0
COc1cc(/C=C/c2nc(N)nc(-c3ccccc3O)n2)cc(OC)c1OC,0,0,0,0,0,0
COc1ccc(/C=N/NC(=O)c2ccc(NC(C)=O)cc2)cc1COc1ccc(F)cc1F,0,0,0,0,0,25µM
O=C(Cc1cccs1)N(Cc1cccs1)C1(C(=O)NC2CCCC2)CCCCC1,20µM,0,0,0,0,0
Nc1cccc(OCCc2ccccn2)c1,-,-,-,0,-,-
COCCCNc1oc(/C=C/c2cccc(OC)c2)nc1C#N,-,-,-,0,-,-
CC(=O)N1CC2(CC(c3ccc(Cl)cc3Cl)=NO2)CN1c1cccc(Cl)c1 (stereo not given),0,0,0,0,0,0
COc1ccc(N(CC(=O)Nc2cccc(N(C)S(C)(=O)=O)c2)S(=O)(=O)c2ccc(C)cc2)cc1,0,0,0,0,0,28µM
